Assay outcomes deposited in PubChem BioAssay by National Center for Advancing Translational Sciences (NCATS).
Cruzain noTriton – inhibitors of Trypanosoma cruzi cruzain without detergent; P25779; purified cruzain, Z-FR-AMC fluorescence, no detergent; Potency, µM, inactives show max response, negative = inhibition, usual class: inhibitors; actives 2.3% (n = 200,000); AID 1476;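 also: plate controls were enzyme without inhibitor for no effect and buffer without enzyme for full effect; nearly all actives have a fitted effect of over 40% in size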
Target sequence (P25779 123-467 limits assumed): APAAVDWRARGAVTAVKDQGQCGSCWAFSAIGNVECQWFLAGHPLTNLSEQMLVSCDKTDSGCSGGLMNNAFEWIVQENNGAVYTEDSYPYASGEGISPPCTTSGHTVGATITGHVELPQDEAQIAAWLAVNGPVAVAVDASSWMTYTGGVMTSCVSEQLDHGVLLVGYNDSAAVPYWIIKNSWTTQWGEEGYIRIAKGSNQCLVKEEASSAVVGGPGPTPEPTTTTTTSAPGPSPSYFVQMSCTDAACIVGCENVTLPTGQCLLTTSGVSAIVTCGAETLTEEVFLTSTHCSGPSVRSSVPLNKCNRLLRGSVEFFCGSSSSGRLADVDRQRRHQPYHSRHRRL
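Detergent-free condition (0.00005% Triton X-100) in acetate buffer pH 5.5 with DTT. 1.5 nM enzyme and compound were pre-mixed 15 min, then 2 uM Z-FR-AMC substrate added; reaction progress from fluorescence change between first and third reads (60 s).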
Cruzain Triton – inhibitors of Trypanosoma cruzi cruzain with detergent; Potency, µM, without a hit: max response, negative = inhibition, most hits filed as inhibitors; purified cruzain, Z-FR-AMC fluorescence, 0.01% Triton; actives 0.43% (n = 200,000); P25779;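 also: plate controls were neutral wells for no effect and buffer without enzyme for full effect; nearly all actives have a fitted effect of over 40% in size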
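Steps: dispense cruzain (1.5 nM final) in acetate buffer pH 5.5 with DTT and 0.01% Triton X-100; pin-transfer compounds; incubate 15 min RT; add Z-FR-AMC (2 uM final); read fluorescence every 30 s, using the 60 s intensity change.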
Papain inh – blocks papain protease activity, flagging nonselective cruzain hits; purified papain, Z-FR-AMC fluorescence cleavage; AID 2161; actives 41% (n = 410); Potency, µM, for inactives: max response, negative = inhibition, usual class: inhibitors; shares compounds with Cruzain Triton;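 also: 0% = no-compound wells and -100% = no-enzyme wells; nearly all actives have a fitted effect of over 35% in size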
Target sequence (P00784 whole entry, looked up): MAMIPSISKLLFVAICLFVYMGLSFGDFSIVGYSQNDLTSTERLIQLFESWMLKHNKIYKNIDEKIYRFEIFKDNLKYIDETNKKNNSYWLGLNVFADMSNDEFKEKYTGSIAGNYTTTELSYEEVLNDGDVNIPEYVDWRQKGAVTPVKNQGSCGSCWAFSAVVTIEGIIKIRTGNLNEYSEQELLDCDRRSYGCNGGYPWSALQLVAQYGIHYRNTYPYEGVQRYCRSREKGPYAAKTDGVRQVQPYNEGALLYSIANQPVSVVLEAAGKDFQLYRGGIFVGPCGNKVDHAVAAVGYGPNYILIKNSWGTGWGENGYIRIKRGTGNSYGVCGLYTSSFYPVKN
* hit, by the source's call; ? = inconclusive; . = no result shown. The list is not random: actives were taken first. Their share in the collection is about 2.5%. Calls follow the shape of the dose curve; as a rule, active = well fitted curve in the direction sought with a large enough effect; inconclusive = small, poorly fitted or top-dose-only effect, or another doubt; inactive = no such curve, though single readings can be large; an effect the other way counts as inactive or inconclusive. Potency is read from the fitted curve at half-maximal effect.

SMILES	Cruzain noTriton	Cruzain Triton	Papain inh
CC1(C)Cc2c(C#N)c(N3CCN(C(=O)c4ccccc4)CC3)nc(-c3ccco3)c2CS1	25µM*	28µM*	7.9µM*
CCCn1c2ccc(F)cc2c2nnc(SCCN(CC)CC)nc21	4µM*	4.5µM*	25µM*
O=C(O)c1ccc(NC(=S)NC(NC(=O)c2ccco2)C(Cl)(Cl)Cl)cc1 (configuration not stated)	9%	-5%	.
CCOCCOC(=O)c1[nH]c2c(c1C)C(=O)CC(c1ccc(N(C)C)cc1)C2 (configuration not stated)	10%	-2%	.
Cc1ccccc1NC(=O)c1sc2nc3n(c(=O)c2c1C)N=C(c1ccccc1)CS3	5%	-5%	.
O=C(CCN1CCCCC1)Nc1ccc2c(c1)C(=O)c1ccc(NC(=O)CCN3CCCCC3)cc1C2=O	-9%	0%	.
Cc1ccc2[nH]c(=O)c(CN(Cc3cccs3)Cc3nnnn3Cc3ccco3)cc2c1	.	.	-13%
COc1cc(CN(C(=O)COc2ccc(F)cc2)c2ccccn2)cc(OC)c1OC	-1%	1%	.
Cc1cccc(CC(=O)NCc2nc3cccnc3n2Cc2ccc(F)cc2)c1	1%	0%	.
NS(=O)(=O)c1ccc(N=Nc2nc3[nH]c(=O)[nH]c(=O)c3[nH]2)cc1	?	9%	.
Cc1ccc(-n2nnnc2SCC(=O)NC(=O)Nc2ccc3c(c2)OCCO3)cc1	-12%	-3%	.
O=C(NCc1ccc2c(c1)OCO2)c1ccc2c(c1)N(Cc1cccc(Cl)c1)C(=O)c1ccccc1S2	13µM*	1%	11%
CCN(Cc1ccccc1)C(=O)Cn1c(=O)cc(C)c2c(C)nn(-c3cccc(F)c3)c21	?	-8%	.
N#Cc1c(N2CCOCC2)nc(-c2ccco2)c2c1CCCC2	10µM*	13µM*	5.6µM*
Oc1ccc2ccccc2c1/C=N/n1cnnc1	-18%	-11%	.
c1ccc2sc(N3CCN(Cc4ccc5c(c4)OCO5)CC3)nc2c1	3%	0%	.
Cc1cccc(OCC(=O)N(Cc2cccs2)c2ccc(Cl)cc2)c1C	-4%	-8%	.
CCc1ccccc1N1C(=O)N(C)c2ccccc2S1(=O)=O	9%	-1%	.
O=C(CNC(=O)C1CCCCC1)OCC(=O)c1ccccc1	.	.	16µM*
Cc1cc(OCC(=O)Nc2ccc(N3CCCC3)cc2)cc(C)c1Cl	4µM*	?	3%
Cc1ccc2[nH]c(=O)c(CN(CCO)Cc3nnnn3Cc3ccco3)cc2c1	.	.	1%
C=C(C)C(=O)OC1(C(F)(F)F)Oc2cc(C)ccc2NC1=O (configuration not stated)	7.9µM*	6.3µM*	28µM*
O=[N+]([O-])c1ccc(NN=C2c3ccccc3Cc3ccccc32)c([N+](=O)[O-])c1	-9%	9%	.
COC(=O)c1ccc(/C=C(\C#N)c2nc3ccccc3s2)cc1	12%	3%	.
COc1ccc(-n2c(=O)c3c(c4cc(OC)ccc4n3C)n(CCC(C)C)c2=O)cc1	12%	-3%	.
SMILES	Cruzain noTriton	Cruzain Triton	Papain inh
COc1cc(OC)c(NC(=O)CCc2c(C)nc3c4c(C)cc(C)nc4nn3c2C)cc1Cl	6%	-2%	.
CCc1ccc(Oc2c(C(F)(F)F)oc3c(CN4CCN(CC)CC4)c(O)ccc3c2=O)cc1	0%	-9%	.
NNC(=O)Cn1c(SCc2ccccc2)nc2ccccc21	-1%	3%	3%
Nc1ccc2c(c1)C(=O)C(=O)c1ccccc1-2	?	22µM*	16µM*
O=S(=O)(N/N=C\c1cn(-c2ccccc2)nc1-c1ccccc1)c1ccccc1	?	-3%	.
c1ccc(N/N=C(\Cc2nc3ccccc3[nH]2)c2ccccc2)cc1	-28%	-16%	.
CCC(C(=O)Nc1cc(-c2nc3cccnc3s2)ccc1C)c1ccccc1 (configuration not stated)	?	-12%	.
O=C(NC1CCCCC1)c1ccc2c(c1)N(Cc1cccc(Cl)c1)C(=O)c1ccccc1S2(=O)=O	?	-3%	.
c1ccc(B2OC[C@@H]3OB(c4ccccc4)O[C@H]([C@@H]4COB(c5ccccc5)O4)[C@@H]3O2)cc1	-2%	0%	.
CN(C)Cc1cc(Cl)c(O)c(CN(C)C)c1	-1%	4%	.
COc1ccc(/C=C/c2nc(-c3ccccc3O)n(-c3ccccc3)n2)cc1	-13%	-6%	.
COc1ccccc1-c1nn2c(-c3cc(C)[nH]n3)nnc2s1	.	.	5%
O=C(NCCCc1nc2ccccc2n1CCOc1ccccc1)C1CCCCC1	.	.	0%
Cc1ccccc1OCC(=O)Nc1ccc(C(=O)OCc2cc(=O)n3ccsc3n2)cc1	-1%	1%	.
C[C@@H]1CCC2[C@](C)(CO)[C@@H](O)CC[C@]2(C)[C@]12CCC(CO)(CCO)O2 (some centres not stated)	4%	5%	.
COC(=O)C(C(C)=O)C(NC(=O)OC(C)(C)C)c1ccccc1 (configuration not stated)	14%	2%	.
O=C(c1ccco1)N1CCN(c2ncnc3c2[nH]c2ccc(Cl)cc23)CC1	?	14µM*	-10%
CCCN(CCC)c1nc(C#N)nc(N(CCC)CCC)n1	.	.	2.5µM*
O=C(COC(=O)CNC(=O)C1CCCCC1)Nc1ccc2ccccc2c1	7.9µM*	4.5µM*	-14%
CCOc1ccc(CN2C(=O)c3ccccc3Sc3ccc(C(=O)NCc4ccc5c(c4)OCO5)cc32)cc1	10µM*	-2%	1%
CCn1c2ccc(F)cc2c2nnc(SCCN3CCCCC3)nc21	13µM*	14µM*	25µM*
OCCN(CCO)c1ccc(C(c2ccccc2Cl)c2ccc(N(CCO)CCO)cc2Cl)c(Cl)c1	?	-9%	-5%
COC(=O)c1sccc1NC(=O)c1cc(-c2ccc(C)cc2)nc2ccccc12	?	-4%	.
CN(C)c1nc(C#N)nc(N(C)C)n1	.	.	11µM*
COc1ccc(-c2noc(CSc3nnc(-c4ccncc4)n3-c3cccc(C)c3)n2)cc1OC	6%	-5%	.
SMILES	Cruzain noTriton	Cruzain Triton	Papain inh
Cc1ccc(NC(=O)Cn2cc(C(=O)c3cccs3)c3ccccc32)cc1C	-20%	-6%	.
O=C(COC(=O)Cc1ccsc1)NC1CCCCCC1	7%	5%	.
Cc1cccc(NC(=O)c2cc(S(=O)(=O)N3CCN(c4ccccc4F)CC3)ccc2F)c1C	-2%	1%	.
Cc1ccc2c(CC(=O)N3CCc4ccccc43)coc2c1	0%	-10%	.
Cc1ccc(-n2cnc3cc(C(=O)NCc4ccccc4Cl)ccc32)c(C)c1	?	0%	.
CC(C)(C)C(=O)O/N=C1/C(=O)N(c2ccccc2)c2ccccc21	20µM*	1.6µM*	25µM*
CC1=CC(=NOC(=O)/C=C/c2ccccc2)C=C(C)C1=O	2.5µM*	2.2µM*	10µM*
COc1ccc(-c2nc3cc(C(C)C)ccc3o2)cc1NC(=O)c1ccc(C)c(Cl)c1	-7%	0%	.
O=S(=O)(NCc1ccccc1)c1ccc(S(=O)(=O)N2CCCCC2)cc1	?	3%	.
CC(C)CCn1c(SCc2c(F)cccc2Cl)nc2ccsc2c1=O	2%	4%	.
CCSc1nnc([C@@H](N)Cc2c[nH]c3ccccc23)o1	7%	2%	.
CC(C)C[C@H](N)c1nnc(S(=O)(=O)Cc2cccc(F)c2)o1	13µM*	11µM*	6%
